In ChEMBL document CHEMBL3988442, “University of Dundee, Small-Polar-MMV Screening Library” (2021):
Among all 66,000 compounds or so, about 960 (1.5%) showed an effect of 50% or more. What follows is part of a selection rich in strong results, with near analogues and random picks from the rest.

Test system: Trypanosoma brucei
Experiment: Trypanosoma brucei 72 hour study
Type: functional, organism-based
Design: scale not given: in the data most compounds retested in dose-response had high values

Compound | Percent Effect (30 µM, 30.03 µM) [%] | Percent Effect (30.3 µM, […]) [%]
Cc1cccc(CN2CCc3cc(C(=O)O)c(N(C)C)nc3CC2)n1.O=C(O)C(F)(F)F.O=C(O)C(F)(F)F | – | -4.937
CCOC(=O)C1(CCOC)CCCN(Cc2nccn2CC)C1 (stereo unspecified) | – | -20.23
COc1cc(OC)cc(C2NC(=O)CN2Cc2ccc(Br)cc2)c1 (stereo unspecified) | -25.05 | –
Cc1occc1C(=O)NCC(=O)NCCCOc1ccc(F)cc1 | -42.11 | –
CC(C)Cn1cncc1-c1nc2c([nH]1)CCCNC2=O | -24.09 | –
CN(C)c1ncc(C2Nc3cc(Cl)ccc3C3=NCCCN32)cn1.Cl (stereo unspecified) | – | 62.93
COCC(O)CN(C)c1cc(C(F)(F)F)nc(-c2cccnc2)n1 (stereo unspecified) | 57.96 | –
Cc1cccc(OCC2CCCN(C(=O)CN(C)C3CCNCC3)C2)c1 (stereo unspecified) | 6.222 | –
CCc1ccc(C2NCCc3cc4c(cc32)OCCO4)cc1 (stereo unspecified) | – | 67.24
c1ccc(-c2nnc3sc(CCN4CCCC4)nn23)cc1 | -48.79 | –
Cc1cc(NC(C)c2csc(C)n2)n2nc(C)c(C)c2n1 (stereo unspecified) | -27.53 | –
CCn1cc(-c2cc(-c3cc(CC(=O)O)cs3)nc(N)c2C#N)c(C)n1 | -31.42 | –
Cc1ccoc1C(=O)N1C[C@H]2CCC[C@@]2(COCc2ccncc2)C1.O=C(O)C(F)(F)F | 58.51 | –
Nc1ncc(-c2ccc(Cl)cc2)c(C2CCCNC2)n1 (stereo unspecified) | – | 28.09
CCC(=O)N1Cc2nccn2CC(CN(C)Cc2cccnc2)C1.O=C(O)C(F)(F)F.O=C(O)C(F)(F)F (stereo unspecified) | 3.591 | –
COc1ccc(Cl)cc1C(C(=O)O)N1CCSCC1 (stereo unspecified) | – | -71.2
CCc1cc(N2C[C@H](C3CC3)[C@@H](N)C2)nc(N2CCCC2)n1 | 72.1 | –
CN1CCN(S(=O)(=O)c2cccnc2)c2cnccc21 | – | -3.164
CC(=O)c1ccc(NC(=O)c2ccc3c(c2)C2(CCCCC2)CN3)cc1.O=C(O)C(F)(F)F | – | -13.93
CN1CCN(Cc2cnc3n2CCN(Cc2cccnc2)CC3)CC1.O=C(O)C(F)(F)F.O=C(O)C(F)(F)F.O=C(O)C(F)(F)F | – | -39.08
CN(Cc1cccnc1)C1COC2(CCN(Cc3nccs3)CC2)C1.O=C(O)C(F)(F)F.O=C(O)C(F)(F)F.O=C(O)C(F)(F)F (stereo unspecified) | – | -7.601
CC(C)OCCCN(Cc1ccncc1)Cc1cc(F)ccc1F.Cl | – | -3.291
CC1N(c2cnn(C)c2)C(=O)COC12CCN(c1ncccn1)CC2.O=C(O)C(F)(F)F (stereo unspecified) | – | -2.456

Compound | Percent Effect (30 µM, 30.03 µM) [%] | Percent Effect (30.3 µM, […]) [%]
Cc1nc(CNc2cccc(Cl)c2Cl)cs1 | – | 13.05
Cc1cc(CN2CCC(CNS(=O)(=O)c3ccc(Br)s3)CC2)c(C)o1 | – | 55.92
CCn1c(CN2CCCC(O)(c3ccc(F)cc3)CC2)cnc1SC.O=C(O)CC(O)(CC(=O)O)C(=O)O (stereo unspecified) | – | -0.3019
Cn1ccnc1-c1nc(NC2CCCC2)ncc1-c1cccc(F)c1 | – | 20.44
Cc1cc(C)c2cc(CNC(C)C)c3nn(C)c(=O)n3c2c1 | – | 99.68
CN(C)CCCNC(=O)c1cnc(Cc2ccc(F)cc2)s1 | 52.82 | –
CCC1(O)CCCN(c2nc(-c3ccccn3)nc3c2c(C)nn3C)C1 (stereo unspecified) | 51.81 | –
CCCn1c(=O)n(CCC(=O)N(C)Cc2ccc(C)o2)c2ccccc21 | -21.38 | –
O=C1NCC(c2ccc(Cl)cc2)Cc2[nH]c(CCN3CCOCC3)nc21 (stereo unspecified) | – | -6.17
Cc1noc([C@]23COC[C@H]2CN(C(=O)COC2CCCC2)C3)n1 | – | -59.73
c1ccc2c(c1)CCN(c1nc(-c3ccncc3)nc3c1CCNC3)C2 | -16.52 | –
Cc1cc(C)cc(OCC(O)CN2CCN(c3nccs3)CC2)c1 (stereo unspecified) | -27.85 | –
CO[C@H]1CN(C(=O)OC(C)(C)C)CC1NCc1cccn1C (stereo partly specified) | -31.18 | –
Cc1ccoc1-c1nnc(CNC2CCCN(c3cccnn3)C2)o1 (stereo unspecified) | – | 3.988
CN(CCN1CCOCC1)C(=O)CCc1cccc(Cl)c1 | 2.26 | –
CC(C)CNC(=O)[C@H]1CCS(=O)(=O)[C@@H]2CN(Cc3ccc(F)cc3)C[C@H]12.O=C(O)C(F)(F)F | – | -43.77
CCS(=O)(=O)N1CCC2(CC1)CN(CC1CCOC1)c1ccccc12.O=C(O)C(F)(F)F (stereo unspecified) | – | 14.83
CC(C)CNc1cc(-c2c[nH]nc2C2CCN(C(=O)C3CC3)C2)ccn1 (stereo unspecified) | – | 100.1
Cl.c1ccc(CCNc2cccc(C3CCCNC3)n2)cc1 (stereo unspecified) | – | 66.04
CCOCC1CN(c2ccncn2)Cc2cnn(CC)c21.O=C(O)C(F)(F)F.O=C(O)C(F)(F)F (stereo unspecified) | 24.08 | –
CN(Cc1ccc(C#N)cc1)c1ncc(C(N)=O)cc1Cl | – | 12.46
O=C(O)C(F)(F)F.O=C(c1ccc[nH]1)N1CCn2cc(CN3CCCC3)nc2C1 | -5.056 | –
CN1CC2(CCN(Cc3cccnc3)CC2)c2cc(F)ccc21 | – | -24.44
